Consider six compounds from ChEMBL document CHEMBL1961873, “Compounds: GSK PKIS; Assays: Nanosyn kinase panel” (2012).

Several values for one entry are separate records, joined by “and”; a condition that tells them apart may be missing. Equal values may be shown once.

For test [1], the target named is T1, Aurora kinase A (Homo sapiens) (UniProt O14965).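 Further: values are mean percent inhibition.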
T1 sequence (whole entry): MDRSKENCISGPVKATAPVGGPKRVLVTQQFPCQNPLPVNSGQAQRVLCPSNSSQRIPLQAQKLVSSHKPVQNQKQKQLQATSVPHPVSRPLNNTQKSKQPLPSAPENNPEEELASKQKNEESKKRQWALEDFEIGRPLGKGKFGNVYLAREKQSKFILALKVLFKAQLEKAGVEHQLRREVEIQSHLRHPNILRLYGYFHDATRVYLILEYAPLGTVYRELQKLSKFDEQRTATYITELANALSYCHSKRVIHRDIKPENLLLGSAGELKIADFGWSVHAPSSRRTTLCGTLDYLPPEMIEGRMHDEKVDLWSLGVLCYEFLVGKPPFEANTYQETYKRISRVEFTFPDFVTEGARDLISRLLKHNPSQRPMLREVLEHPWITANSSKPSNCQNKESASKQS
To be noted: at 1 µM.

In test [2] the target is Aurora kinase B (Homo sapiens) (UniProt Q96GD4). The note with it: at 0.1 µM.
Sequence of Aurora kinase B (Homo sapiens) (Q96GD4 whole entry): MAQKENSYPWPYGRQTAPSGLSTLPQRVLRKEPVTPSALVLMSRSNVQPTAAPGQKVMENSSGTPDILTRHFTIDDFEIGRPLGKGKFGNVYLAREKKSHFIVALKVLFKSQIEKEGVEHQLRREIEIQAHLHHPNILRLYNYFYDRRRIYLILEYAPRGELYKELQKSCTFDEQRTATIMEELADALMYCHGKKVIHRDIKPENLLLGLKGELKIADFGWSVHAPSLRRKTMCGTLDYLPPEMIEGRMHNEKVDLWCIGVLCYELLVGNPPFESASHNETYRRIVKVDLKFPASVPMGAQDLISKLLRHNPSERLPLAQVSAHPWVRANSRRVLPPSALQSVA
Test [3] has the same target. The note with it: at 1 µM.
Test [4] deals with T2, Aurora kinase C (Homo sapiens) (UniProt Q9UQB9).
T2 sequence (whole entry): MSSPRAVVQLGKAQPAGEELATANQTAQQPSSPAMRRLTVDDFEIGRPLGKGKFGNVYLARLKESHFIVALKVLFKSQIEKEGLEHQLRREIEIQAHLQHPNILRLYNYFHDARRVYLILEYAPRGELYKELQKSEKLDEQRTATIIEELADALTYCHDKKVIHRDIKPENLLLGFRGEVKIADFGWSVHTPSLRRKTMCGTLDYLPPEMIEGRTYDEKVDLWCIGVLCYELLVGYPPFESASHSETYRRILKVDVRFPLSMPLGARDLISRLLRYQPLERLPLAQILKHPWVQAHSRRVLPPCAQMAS
To be noted: at 0.1 µM.

Test [5] has as its target T2, Aurora kinase C (Homo sapiens). The note with it: at 1 µM.
Test [6] concerns the target Serine/threonine-protein kinase 10 (Homo sapiens) (UniProt O94804). The note with it: at 0.1 µM.
Test [7] has the same target. The note with it: at 1 µM.
Test [8] deals with T3, Mitogen-activated protein kinase kinase kinase kinase 2 (Homo sapiens) (UniProt Q12851).
T3 sequence (whole entry): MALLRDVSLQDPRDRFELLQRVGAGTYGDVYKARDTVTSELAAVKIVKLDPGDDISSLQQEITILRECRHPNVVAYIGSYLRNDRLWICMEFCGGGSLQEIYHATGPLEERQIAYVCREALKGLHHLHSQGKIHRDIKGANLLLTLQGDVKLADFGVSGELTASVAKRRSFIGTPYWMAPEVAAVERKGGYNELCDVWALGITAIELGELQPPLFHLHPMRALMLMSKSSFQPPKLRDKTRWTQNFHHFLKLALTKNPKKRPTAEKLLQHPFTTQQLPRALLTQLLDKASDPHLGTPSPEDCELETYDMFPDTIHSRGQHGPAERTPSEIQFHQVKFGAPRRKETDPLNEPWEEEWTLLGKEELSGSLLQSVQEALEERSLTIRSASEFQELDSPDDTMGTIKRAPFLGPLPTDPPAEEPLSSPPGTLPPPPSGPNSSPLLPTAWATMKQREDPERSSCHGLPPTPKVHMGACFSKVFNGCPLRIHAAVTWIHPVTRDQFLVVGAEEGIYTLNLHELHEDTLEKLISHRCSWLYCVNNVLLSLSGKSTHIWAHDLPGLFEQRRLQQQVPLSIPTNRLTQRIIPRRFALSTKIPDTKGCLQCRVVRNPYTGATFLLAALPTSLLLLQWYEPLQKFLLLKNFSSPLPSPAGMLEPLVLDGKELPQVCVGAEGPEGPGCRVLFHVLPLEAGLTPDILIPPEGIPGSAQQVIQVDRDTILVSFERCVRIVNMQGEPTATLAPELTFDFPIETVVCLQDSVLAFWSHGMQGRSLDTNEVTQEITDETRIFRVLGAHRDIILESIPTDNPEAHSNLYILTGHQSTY
To be noted: at 0.1 µM.

For test [9], the target named is T3, Mitogen-activated protein kinase kinase kinase kinase 2 (Homo sapiens). To be noted: at 1 µM.
Test [10] addresses Mitogen-activated protein kinase kinase kinase kinase 4 (Homo sapiens) (UniProt O95819). To be noted: at 0.1 µM.
Test [11] shares this target. To be noted: at 1 µM.
Test [12] concerns the target Dual specificity mitogen-activated protein kinase kinase 1 (Homo sapiens) (UniProt Q02750). The note with it: at 0.1 µM.
Test [13] has the same target. To be noted: at 1 µM.
Test [14] has as its target Misshapen-like kinase 1 (Homo sapiens) (UniProt Q8N4C8). To be noted: at 0.1 µM.
For test [15] the target is unchanged. The note with it: at 1 µM.
Test [16] has as its target T4, Serine/threonine-protein kinase 4 (Homo sapiens) (UniProt Q13043).
T4 sequence (whole entry): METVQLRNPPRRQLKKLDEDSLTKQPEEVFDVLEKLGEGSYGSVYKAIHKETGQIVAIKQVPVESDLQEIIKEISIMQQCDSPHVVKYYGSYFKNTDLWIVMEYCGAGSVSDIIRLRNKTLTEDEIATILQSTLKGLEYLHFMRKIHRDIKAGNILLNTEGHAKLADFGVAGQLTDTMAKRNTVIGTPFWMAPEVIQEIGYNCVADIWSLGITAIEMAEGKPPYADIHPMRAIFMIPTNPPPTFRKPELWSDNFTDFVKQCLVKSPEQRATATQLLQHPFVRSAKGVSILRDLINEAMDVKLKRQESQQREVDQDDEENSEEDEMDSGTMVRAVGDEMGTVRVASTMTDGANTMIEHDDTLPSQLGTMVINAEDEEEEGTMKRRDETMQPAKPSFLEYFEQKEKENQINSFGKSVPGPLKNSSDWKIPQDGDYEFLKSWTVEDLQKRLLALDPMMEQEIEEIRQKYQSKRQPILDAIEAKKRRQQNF
To be noted: at 0.1 µM.

Test [17] concerns the target T4, Serine/threonine-protein kinase 4 (Homo sapiens). The note with it: at 1 µM.
Test [18] deals with T5, Serine/threonine-protein kinase 3 (Homo sapiens) (UniProt Q13188).
T5 sequence (whole entry): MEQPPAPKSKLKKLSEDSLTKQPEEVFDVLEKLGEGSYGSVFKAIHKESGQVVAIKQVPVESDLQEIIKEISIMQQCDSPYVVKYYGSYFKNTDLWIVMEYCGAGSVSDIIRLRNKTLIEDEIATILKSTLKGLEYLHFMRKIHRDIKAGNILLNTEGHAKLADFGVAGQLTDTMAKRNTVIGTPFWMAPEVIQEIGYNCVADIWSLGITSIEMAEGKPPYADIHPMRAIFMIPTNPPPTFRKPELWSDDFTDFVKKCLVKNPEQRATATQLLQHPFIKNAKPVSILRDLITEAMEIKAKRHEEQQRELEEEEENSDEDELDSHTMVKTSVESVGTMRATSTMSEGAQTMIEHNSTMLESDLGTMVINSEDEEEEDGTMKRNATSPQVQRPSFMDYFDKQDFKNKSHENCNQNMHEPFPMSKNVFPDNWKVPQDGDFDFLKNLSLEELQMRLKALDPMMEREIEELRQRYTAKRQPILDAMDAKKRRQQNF
To be noted: at 0.1 µM.

The target of test [19] is T5, Serine/threonine-protein kinase 3 (Homo sapiens). The note with it: at 1 µM.
Test [20] deals with Serine/threonine-protein kinase 26 (Homo sapiens) (UniProt Q9P289). The note with it: at 0.1 µM.
Sequence of Serine/threonine-protein kinase 26 (Homo sapiens) (Q9P289 2-416 limits assumed): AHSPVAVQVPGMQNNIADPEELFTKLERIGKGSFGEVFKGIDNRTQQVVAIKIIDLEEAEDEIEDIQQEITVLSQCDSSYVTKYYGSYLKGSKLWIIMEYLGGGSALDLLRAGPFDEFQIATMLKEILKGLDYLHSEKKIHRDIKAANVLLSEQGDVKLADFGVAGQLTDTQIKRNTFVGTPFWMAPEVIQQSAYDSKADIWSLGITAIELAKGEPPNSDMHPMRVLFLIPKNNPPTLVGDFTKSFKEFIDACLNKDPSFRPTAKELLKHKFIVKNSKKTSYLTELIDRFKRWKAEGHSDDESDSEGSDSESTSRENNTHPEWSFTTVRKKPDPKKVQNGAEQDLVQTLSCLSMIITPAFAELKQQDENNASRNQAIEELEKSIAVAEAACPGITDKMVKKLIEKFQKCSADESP

Sequence of Serine/threonine-protein kinase 10 (Homo sapiens) (O94804 whole entry, looked up): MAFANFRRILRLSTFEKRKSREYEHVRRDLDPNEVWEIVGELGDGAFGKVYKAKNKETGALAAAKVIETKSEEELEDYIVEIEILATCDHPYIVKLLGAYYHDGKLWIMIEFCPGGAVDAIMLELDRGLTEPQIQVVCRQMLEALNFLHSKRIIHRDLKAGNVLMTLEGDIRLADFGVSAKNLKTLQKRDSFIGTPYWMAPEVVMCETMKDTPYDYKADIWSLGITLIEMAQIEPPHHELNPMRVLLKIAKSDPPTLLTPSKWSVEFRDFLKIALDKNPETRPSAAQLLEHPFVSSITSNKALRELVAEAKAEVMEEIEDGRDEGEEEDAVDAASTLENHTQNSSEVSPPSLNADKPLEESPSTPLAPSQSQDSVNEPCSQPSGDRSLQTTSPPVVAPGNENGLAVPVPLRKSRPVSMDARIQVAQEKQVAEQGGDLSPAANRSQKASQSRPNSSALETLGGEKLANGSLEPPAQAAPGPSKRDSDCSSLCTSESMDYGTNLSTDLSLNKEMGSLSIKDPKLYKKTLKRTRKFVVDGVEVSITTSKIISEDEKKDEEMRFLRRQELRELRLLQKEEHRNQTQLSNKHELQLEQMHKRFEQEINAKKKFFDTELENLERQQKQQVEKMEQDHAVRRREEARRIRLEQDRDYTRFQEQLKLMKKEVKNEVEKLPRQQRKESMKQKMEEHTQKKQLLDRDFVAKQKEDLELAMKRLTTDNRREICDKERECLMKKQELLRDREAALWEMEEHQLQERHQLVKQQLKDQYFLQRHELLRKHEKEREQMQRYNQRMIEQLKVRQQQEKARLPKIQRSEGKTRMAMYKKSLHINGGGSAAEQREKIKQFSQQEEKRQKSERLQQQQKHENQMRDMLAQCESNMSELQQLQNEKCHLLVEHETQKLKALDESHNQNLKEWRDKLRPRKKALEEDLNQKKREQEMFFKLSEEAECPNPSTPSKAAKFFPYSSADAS
Sequence of Mitogen-activated protein kinase kinase kinase kinase 4 (Homo sapiens) (O95819 2-1239 limits assumed): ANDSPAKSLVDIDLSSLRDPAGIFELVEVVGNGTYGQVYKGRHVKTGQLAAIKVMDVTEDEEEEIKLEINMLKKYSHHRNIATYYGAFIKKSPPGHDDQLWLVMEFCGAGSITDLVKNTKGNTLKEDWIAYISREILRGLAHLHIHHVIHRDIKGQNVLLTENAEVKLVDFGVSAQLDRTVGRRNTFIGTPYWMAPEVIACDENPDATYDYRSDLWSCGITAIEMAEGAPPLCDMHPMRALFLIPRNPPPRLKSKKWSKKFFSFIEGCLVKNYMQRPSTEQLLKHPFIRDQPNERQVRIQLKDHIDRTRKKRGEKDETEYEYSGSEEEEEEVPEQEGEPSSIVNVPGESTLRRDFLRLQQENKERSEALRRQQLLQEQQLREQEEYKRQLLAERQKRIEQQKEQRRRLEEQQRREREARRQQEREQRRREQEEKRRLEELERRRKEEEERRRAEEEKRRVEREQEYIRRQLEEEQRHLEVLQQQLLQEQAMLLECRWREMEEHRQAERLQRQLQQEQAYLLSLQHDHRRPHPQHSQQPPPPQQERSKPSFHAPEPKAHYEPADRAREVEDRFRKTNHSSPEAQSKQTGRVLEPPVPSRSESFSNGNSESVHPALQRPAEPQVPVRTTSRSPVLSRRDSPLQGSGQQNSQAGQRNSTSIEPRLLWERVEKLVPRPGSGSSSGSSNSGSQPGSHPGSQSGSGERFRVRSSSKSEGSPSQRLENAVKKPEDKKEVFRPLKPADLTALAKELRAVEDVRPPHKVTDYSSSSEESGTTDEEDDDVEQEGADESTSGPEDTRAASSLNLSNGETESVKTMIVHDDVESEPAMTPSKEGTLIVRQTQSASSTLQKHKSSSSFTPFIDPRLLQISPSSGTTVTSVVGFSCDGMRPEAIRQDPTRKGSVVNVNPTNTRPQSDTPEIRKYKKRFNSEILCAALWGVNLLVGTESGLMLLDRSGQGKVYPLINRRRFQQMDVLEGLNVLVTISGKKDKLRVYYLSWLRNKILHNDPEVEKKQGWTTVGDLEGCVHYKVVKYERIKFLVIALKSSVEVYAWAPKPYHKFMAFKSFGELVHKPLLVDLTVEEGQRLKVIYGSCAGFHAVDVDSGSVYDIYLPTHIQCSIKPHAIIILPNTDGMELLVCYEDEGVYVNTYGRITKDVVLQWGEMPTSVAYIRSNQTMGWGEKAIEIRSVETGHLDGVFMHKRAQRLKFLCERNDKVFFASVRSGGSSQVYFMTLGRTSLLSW
Sequence of Misshapen-like kinase 1 (Homo sapiens) (Q8N4C8 whole entry, looked up): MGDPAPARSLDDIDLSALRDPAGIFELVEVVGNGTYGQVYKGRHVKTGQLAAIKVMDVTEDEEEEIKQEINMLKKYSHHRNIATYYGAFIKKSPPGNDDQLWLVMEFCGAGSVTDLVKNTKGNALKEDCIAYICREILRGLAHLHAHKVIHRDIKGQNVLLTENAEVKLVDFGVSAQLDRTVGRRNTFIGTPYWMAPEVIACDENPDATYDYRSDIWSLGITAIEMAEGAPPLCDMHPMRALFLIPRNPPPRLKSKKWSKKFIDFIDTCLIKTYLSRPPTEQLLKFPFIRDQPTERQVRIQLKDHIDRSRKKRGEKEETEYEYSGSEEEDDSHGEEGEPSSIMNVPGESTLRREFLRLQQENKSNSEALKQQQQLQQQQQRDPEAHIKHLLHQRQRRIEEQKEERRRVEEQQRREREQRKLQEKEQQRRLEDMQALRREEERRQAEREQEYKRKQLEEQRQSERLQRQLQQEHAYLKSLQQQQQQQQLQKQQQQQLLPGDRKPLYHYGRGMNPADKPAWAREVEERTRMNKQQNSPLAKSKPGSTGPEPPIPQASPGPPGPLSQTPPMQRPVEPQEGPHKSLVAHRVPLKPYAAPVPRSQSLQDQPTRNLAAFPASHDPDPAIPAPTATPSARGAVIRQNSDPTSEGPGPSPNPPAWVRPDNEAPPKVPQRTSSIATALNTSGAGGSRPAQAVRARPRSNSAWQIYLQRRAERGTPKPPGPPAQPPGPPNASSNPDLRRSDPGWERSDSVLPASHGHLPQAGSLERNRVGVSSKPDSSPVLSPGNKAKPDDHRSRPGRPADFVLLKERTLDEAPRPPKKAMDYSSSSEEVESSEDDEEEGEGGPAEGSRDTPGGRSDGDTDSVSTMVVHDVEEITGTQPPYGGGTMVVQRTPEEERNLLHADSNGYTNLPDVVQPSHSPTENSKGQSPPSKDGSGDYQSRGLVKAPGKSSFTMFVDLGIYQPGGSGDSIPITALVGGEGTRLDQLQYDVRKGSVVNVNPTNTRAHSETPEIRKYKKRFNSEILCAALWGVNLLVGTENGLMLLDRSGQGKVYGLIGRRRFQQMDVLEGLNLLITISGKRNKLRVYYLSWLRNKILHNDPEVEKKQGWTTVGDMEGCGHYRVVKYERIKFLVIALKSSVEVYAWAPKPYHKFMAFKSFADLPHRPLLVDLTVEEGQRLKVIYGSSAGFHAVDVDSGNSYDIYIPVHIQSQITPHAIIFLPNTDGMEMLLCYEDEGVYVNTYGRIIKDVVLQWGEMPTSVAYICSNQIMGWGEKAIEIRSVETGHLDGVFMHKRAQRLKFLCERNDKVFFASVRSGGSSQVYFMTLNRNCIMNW
Sequence of Dual specificity mitogen-activated protein kinase kinase 1 (Homo sapiens) (Q02750 whole entry): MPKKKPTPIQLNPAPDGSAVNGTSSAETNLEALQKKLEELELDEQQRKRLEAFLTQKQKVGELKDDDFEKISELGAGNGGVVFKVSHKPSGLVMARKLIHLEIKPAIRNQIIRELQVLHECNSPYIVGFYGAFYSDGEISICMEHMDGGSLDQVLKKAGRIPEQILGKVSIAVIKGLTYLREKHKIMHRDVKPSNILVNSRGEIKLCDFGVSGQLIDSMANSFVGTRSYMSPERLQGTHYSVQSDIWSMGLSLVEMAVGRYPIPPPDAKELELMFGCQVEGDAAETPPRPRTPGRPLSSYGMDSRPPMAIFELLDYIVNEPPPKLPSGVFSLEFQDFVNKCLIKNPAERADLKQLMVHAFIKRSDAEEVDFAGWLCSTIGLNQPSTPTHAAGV

On to `CC1(C)CC(n2cnc(-c3ccc(F)cc3)c2-c2ccnc(N)n2)CC(C)(C)N1`, for which the inhibition (commonly the change of the read-out against control, counted positive when it falls) was 4.57% in test [1]; 3.04% in test [2]; -0.43% in test [3]; -0.39% in test [4]; -1.87% in [5]; 1.32% in test [6]. Moreover, the inhibition in test [7] came out at 6.74%; in test [8] it was 1.36%; in test [9], 2.09%; in test [10], 2.07%; in [11] it was 2.96%; in test [12] it was 1.4%. For the same compound, the inhibition in test [13] was 1.04%; in test [14], 1.2%; in test [15], 4.78%; in test [16] it was -3.13%; in [17], -0.15%; in [18], -0.38%. The inhibition in [19] is -1.38%; in test [20], -0.28%.

With `Nc1nccc(-c2c(-c3ccc(F)cc3)ncn2C2CCNCC2)n1`, the inhibition was 2.76% and 3.22% in test [1]; -5.29% and 2.13% in test [2]; -0.57% and 3.55% in [3]; -7.14% and -0.01% in test [4]; -5.53% and -3.08% in test [5]; -0.78% and 0.07% in test [6]. Also, the inhibition in [7] is 4.14% and -0.32%; in [8], -0.37% and 2%; in [9], 4.6% and 3.83%; in test [10], -1.38% and 3.46%; in [11] it was 11.7% and 20.6%; in [12], -1.59% and 0.76%. The inhibition in [13] was 1.41% and 5.84%; in [14] it was -0.88% and 2.53%; in [15] it was 6.74% and 17%; in test [16], -3.42% and 0.28%; in test [17] it was -0.43% and 1.1%; in test [18], -3.39% and 1.21%. The inhibition in test [19] is 1.14% and 0.77%; in test [20] it was 0.83% and -0.54%.

As for `CC1=C(C(=O)Nc2ccc3[nH]ncc3c2)C(c2ccc(F)cc2)N=C(c2ccc(C(F)(F)F)nc2)N1` (stereo not given), the inhibition in [1] amounted to 51%; in test [2], 3.38%; in [3], 16.9%; in [4], 3.47%; in [5] it was 21.3%; in test [6], 0.31%. Besides, the inhibition in test [7] is 2.22%; in [8], 1.59%; in [9] it was 2.35%; in test [10] it was 2.89%; in [11] it was 2.92%; in [12] it was -0.07%. In addition, the inhibition in test [13] was determined as 3.43%; in test [14], 4.22%; in [15], 2.06%; in test [16] it was 2.29%; in [17], 2.27%; in [18] it was 2.18%. Further, the inhibition in test [19] was 0.56%; in test [20] it was -0.24%.

Turning to `CN1CCN(Cc2ccc(-c3cc4ncnc(Nc5ccc(OCc6cccc(F)c6)c(Cl)c5)c4s3)o2)CC1`, the inhibition in test [1] is 6.51% and 11.8%; in test [2] it was 16% and 13%; in test [3] it was 45.6% and 53%; in [4] it was 4.18% and 3.42%; in test [5], 26.1% and 40.5%; in [6], 17.4% and 22.1%. In addition, the inhibition is 56.8% and 67% in test [7]; 2.1% and 1.95% in test [8]; 13% and 8.01% in test [9]; 2.96% and 6.93% in [10]; 8.74% and 16.5% in test [11]; 3.63% and 7.76% in [12]. Besides, the inhibition in test [13] was 3.91% and 8.23%; in test [14], 4.62% and 8.19%; in test [15], 7.44% and 13.7%; in test [16], 2.15% and 5.51%; in test [17], 5.38% and 9.4%; in [18], 1.94% and 6.66%. Besides, the inhibition was 4.21% and 9.14% in [19]; -0.84% and -1.22% in test [20].

`Cc1c2ccc(N(C)c3ccnc(Nc4cccc(S(N)(=O)=O)c4)n3)cc2nn1C`: the inhibition in test [1] was determined as 72.2%; in [2], 12.5%; in test [3], 54.2%; in test [4] it was 15.8%; in [5], 81.6%; in test [6] it was 23.4%. In addition, the inhibition worked out at 64.4% in [7]; 7.77% in test [8]; 41% in test [9]; 11.1% in [10]; 55.2% in test [11]; 6.31% in test [12]. Also, the inhibition in test [13] was found to be 10.7%; in test [14], 12.8%; in test [15] it was 55.3%; in test [16], 6.6%; in test [17], 8.01%; in [18] it was 5.78%. In addition, the results for the inhibition in [19] and in test [20] were 7.64% and -1.28%, respectively.

As for `OCCCNc1nccc(-c2c(-c3ccc(F)cc3)nn3cc(C(F)(F)F)ccc23)n1`, the inhibition is 7.6% in test [1]; 3.85% in [2]; 9.08% in test [3]; 0.36% in test [4]; 2.19% in test [5]; 6.36% in test [6]. In addition, the inhibition in test [7] was 8.12%; in test [8], 0.6%; in test [9] it was 3.51%; in test [10] it was 5.34%; in test [11], 21.4%; in test [12], 1.92%. For the same compound, the inhibition in test [13] came to 7.22%; in test [14], 5.07%; in test [15], 13.3%; in [16] it was 3.31%; in test [17], 5.88%; in [18], 4.28%. In addition, the inhibition in [19] turned out to be 2.96%; in [20] it was 0.48%.
